From PubChem BioAssay
Calls of active or inactive are those of the source.

Columns and labels:
Albumin (Bos taurus) = Albumin (Bos taurus) (UniProt P02769); experiment: compounds binding labelled BSA control protein – biochemical, small-molecule microarray, Alexa647 label, 635/667 nm fluorescence, artefact control for SMM control protein annotation, profiling panel (AID 1118); settings: BSA-A647 binding, fluorescence 635 nm, higher = more signal;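 also: score merges 667 nm emission intensity and signal-to-noise per printed compound spot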
Sequence of Albumin (Bos taurus) (P02769 whole entry, looked up): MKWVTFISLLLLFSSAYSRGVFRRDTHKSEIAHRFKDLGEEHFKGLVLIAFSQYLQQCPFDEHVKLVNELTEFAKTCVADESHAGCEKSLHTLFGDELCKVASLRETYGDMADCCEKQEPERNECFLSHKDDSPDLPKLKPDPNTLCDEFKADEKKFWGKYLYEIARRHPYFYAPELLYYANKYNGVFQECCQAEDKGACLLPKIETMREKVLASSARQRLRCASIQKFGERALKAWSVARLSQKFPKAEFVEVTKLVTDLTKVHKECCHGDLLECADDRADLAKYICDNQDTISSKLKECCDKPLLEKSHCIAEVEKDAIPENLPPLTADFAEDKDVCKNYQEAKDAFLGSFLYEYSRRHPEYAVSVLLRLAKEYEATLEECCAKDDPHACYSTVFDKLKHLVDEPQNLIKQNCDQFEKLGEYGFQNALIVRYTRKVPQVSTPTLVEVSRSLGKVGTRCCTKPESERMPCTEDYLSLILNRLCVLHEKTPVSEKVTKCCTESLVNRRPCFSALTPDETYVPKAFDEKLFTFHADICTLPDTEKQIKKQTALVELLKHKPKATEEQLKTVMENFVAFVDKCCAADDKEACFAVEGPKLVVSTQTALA

[1] = probe aXIP binding to arrayed compounds – biochemical, NeuroSMM set, 635/667 nm fluorescence, primary screen (AID 1119); settings: small-molecule microarray, higher = more signal, called active from +8 up or from −8 down;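 also: probe is the protein aXip251-270 applied at 1 µg/mL to compound-printed slides; binding of probe to printed compounds measured as 667 nm fluorescence plus signal to noise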
[2] = probe aNOTCH3 binding on compound microarray – biochemical, small-molecule microarray, 635/667 nm fluorescence, primary screen (AID 1120); settings: higher = more signal;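 also: probe is a biotin-tagged antibody raised against NOTCH3 rather than NOTCH3 protein; score merges spot fluorescence near 667 nm with spot signal to noise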
[3] = probe aNOTCH2 binding on compound microarray – biochemical, small-molecule microarray, 635/667 nm fluorescence, primary screen (AID 1121); settings: higher = more signal;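 also: score merges feature fluorescence read at 667 nm with its signal to noise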
[4] = target: Carbonic anhydrase 2 (Homo sapiens) (UniProt P00918); experiment: compounds binding carbonic anhydrase 2 – biochemical, small-molecule microarray, Alexa647-labelled CAII, profiling panel (AID 1122); settings: CAII-A647 binding fluorescence, higher = more signal
[5] = COS7 lysate on small-molecule microarray, probe aHis, 635 nm (AID 1123); settings: COS7 cell lysate, fluorescence, higher = more signal;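 also: z-score combines 667nm fluorescence intensity with signal-to-noise per printed compound spot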
[6] = probe aLAP1 signal on lysate-treated microarray – cell lysate, small-molecule microarray, COS7 lysate, primary screen (AID 1124); settings: probe aLAP1, fluorescence, higher = more signal;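 also: lysate comes from COS7 cells expressing LAP1 and is applied at 0.3 µg/mL; score merges spot fluorescence near 667 nm with signal-to-noise over triplicate slides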
Sam68 (KHDRBS1) = experiment: compounds binding KHDRBS1 protein – biochemical, small-molecule microarray, 635 nm fluorescence, primary screen (AID 1125); settings: higher = more signal;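 also: score merges 667 nm channel intensity with signal to noise over triplicate slides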
[7] = test system: Chordin-like protein 2 (CHRDL2); experiment: compounds binding chordin-like 2 – biochemical, small-molecule microarray, 635 nm fluorescence, primary screen (AID 1126); settings: fluorescence 635 nm, higher = more signal;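 also: printed compound slides probed with Chrdl2 protein at 4 µg/mL for 1 h at 4 C; score merges 667 nm emission intensity with signal to noise over three replicate slides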
[8] = target: Concanavalin-A (Canavalia ensiformis) (UniProt P02866); experiment: compounds binding concanavalin A lectin – biochemical, small-molecule microarray, Alexa647 label, 635 nm, artefact control for SMM control protein annotation, primary screen (AID 1127); settings: ConA-A647 binding fluorescence, higher = more signal;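 also: z combines 667 nm emission intensity with signal-to-noise across three replicate slides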
Sequence of Concanavalin-A (Canavalia ensiformis) (P02866 whole entry, looked up): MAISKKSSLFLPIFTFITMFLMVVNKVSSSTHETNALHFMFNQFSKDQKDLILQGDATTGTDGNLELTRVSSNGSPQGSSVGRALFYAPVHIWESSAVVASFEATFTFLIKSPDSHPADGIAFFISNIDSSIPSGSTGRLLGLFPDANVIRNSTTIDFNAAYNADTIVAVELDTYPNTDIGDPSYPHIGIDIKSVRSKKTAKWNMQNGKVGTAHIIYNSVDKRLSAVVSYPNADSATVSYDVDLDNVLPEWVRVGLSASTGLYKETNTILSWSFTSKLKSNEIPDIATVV

Row | SMILES | composite z-score (Albumin (Bos taurus)) | composite Z-score [1] | composite z-score [2] | composite z-score [3] | composite z-score [4] | composite z-score [5] | composite z-score [6] | composite z-score (Sam68 (KHDRBS1)) | composite z-score [7] | composite z-score [8]
1 | CCCCCN1CC=CC23O[C@@H]4/C=C\CCCOC(=O)C4[C@H]2C(=O)N(CCCO)[C@@H]3C1=O (stereo not given in full) | 0.433 | -0.0981 (inactive) | -0.095 | -0.104 | 0.689 | 1.82 | 1.04 | 0.798 | -0.343 | 0.256
2 | CN(C)C(=O)[C@]1(Cc2ccccc2N=[N+]=[N-])N=C(c2ccc(OCCCO)cc2)O[C@@H]1c1ccccc1 | 0.724 | -0.316 (inactive) | 0.0522 | -0.0013 | 0.623 | 2.22 | 0.644 | 1.31 | 0.0709 | 1.13
3 | COC(=O)[C@@]1(Cc2ccccc2)[C@H]2c3cc(C(=O)N4CCCC4)n(Cc4cccc5ccccc45)c3C[C@H]2CN1C(=O)c1ccccc1 | 0.942 | 0.304 (inactive) | 1.44 | 0.707 | 0.741 | 1.54 | 0.539 | 0.621 | -0.975 | 0.308
4 | CN(C)CCCNC(=O)[C@@]1(c2ccc([N+](=O)[O-])cc2)CC(=O)N(C2CCCCC2)[C@@H]1c1ccc(CO)cc1I | -0.13 | -0.75 (inactive) | -0.128 | -0.124 | 0.397 | 1.7 | 0.742 | 1.34 | 0.096 | 1.15
5 | O=C(C1N=C(c2ccc(OCCCO)cc2)N(c2ccccc2)O1)N1CCOCC1 (stereo not given) | 0.709 | 0.0285 (inactive) | 0.237 | -0.0843 | 0.557 | 1.54 | 0.255 | 1.32 | -0.114 | 0.488
6 | COc1ccc(NN2C(C(O)c3ccc([N+](=O)[O-])cc3)C=CC3C(=O)N(C4CCCCC4)C(=O)C32)cc1 (stereo not given) | 0.424 | 0.601 (inactive) | 0.178 | -0.115 | 0.561 | 1.48 | -0.0699 | 1.23 | -0.261 | 0.505
7 | C=CC[C@]1(C(=O)N2CCCCC2)N=C(c2ccc(OCCCO)cc2)O[C@H]1c1ccccc1 | 0.579 | 0.458 (inactive) | 0.748 | 0.429 | 0.63 | 2.04 | 0.488 | 1.31 | 0.238 | 0.387
8 | CS(=O)(=O)CCOC(=O)C1=CC(CCCO)=CC(c2ccc(CN3CCCC3)cc2)N(Cc2cc3c(cc2Br)OCO3)C=C1C(=O)OCCS(C)(=O)=O (stereo not given) | 0.649 | 1.09 (inactive) | 0.165 | -0.0163 | 0.804 | 1.78 | 1.31 | 1.31 | 0.373 | 1.08
9 | COc1ccc(C(=O)O[C@H]2CC[C@]3(C)C4=C(CCC3C2(C)C)[C@]2(C)CC[C@H]([C@H](C)CCCC(C)C)[C@@]2(C)CC4)cc1 (stereo not given in full) | 0.12 | -0.482 (inactive) | 0.236 | -0.149 | -0.008 | 0.688 | 0.064 | 0.154 | 0.575 | 0.447
10 | COCCOC(=O)N1C(=O)[C@@]2(c3cc(C#CC4(O)CCCCCC4)ccc31)[C@H](c1ccc(O)cc1)N1[C@H](c3ccccc3)[C@H](c3ccccc3)OC(=O)[C@H]1[C@@H]2C(=O)Nc1nc2ccccc2s1 | 0.873 | 0.0656 (inactive) | 0.499 | 0.203 | 0.362 | 1.85 | 0.552 | 1.32 | 0.524 | 0.785
11 | CCCCCCC#C[Si](O[C@H](c1ccccc1)c1cn([C@H](CO)Cc2ccccc2)nn1)(C(C)C)C(C)C | -0.188 | -0.377 (inactive) | -0.158 | -0.14 | 0.855 | 1 | 0.256 | 0.729 | -0.346 | -0.0362
12 | C[N+](C)(C)CCCC[C@@H]1NC(=O)[C@@H]2C[C@H](C(=O)NCCCCCN)[C@H](c3cccc(OCCO)c3)N2C1=O | 0.924 | 0.0926 (inactive) | -0.0744 | 0.0292 | 0.832 | 2.08 | -0.207 | 1.32 | -0.633 | 0.929
13 | CO[C@H]1O[C@H](CO)[C@@H](OC(=O)Nc2ccc(Br)cc2)[C@H](OC(=O)c2cc3ccccc3[nH]2)[C@H]1OC(=O)c1cc2ccccc2[nH]1 | 0.93 | 0.907 (inactive) | -0.04 | -0.101 | 0.386 | 1.25 | 0.451 | 1.33 | 0.283 | 1.14
14 | O=C(NCc1ccccc1)[C@@]1(Cc2ccccc2)N=C(c2ccc(OCCCO)cc2)O[C@H]1c1ccccc1 | 0.974 | 0.1 (inactive) | 0.261 | 0.349 | 0.617 | 2.41 | 1.4 | 1.31 | -1.46 | 1.15
15 | O=C1O[C@H](c2ccccc2)[C@H](c2ccccc2)N2[C@H]1[C@@H](C(=O)O)[C@]1(C(=O)Nc3ccc(C#CC4=CCCCC4)cc31)[C@H]2c1ccccc1OCCO | 0.871 | 0.685 (inactive) | 0.806 | 0.0062 | 0.602 | 2.06 | 0.834 | 1.31 | 0.401 | 1.19
16 | COC(=O)C(CC#Cc1ccc2c(c1)[C@]1(C(=O)N2)[C@H](C(=O)O)[C@H]2C(=O)O[C@H](c3ccccc3)[C@H](c3ccccc3)N2[C@@H]1c1ccc(O)cc1)C(=O)OC | -0.266 | -1.69 (inactive) | -0.274 | -0.181 | 0.66 | 1.07 | 0.898 | 0.661 | -0.872 | -0.417
17 | C=C(CCCC)C(=O)CC[C@H](OC(=O)c1cccnc1)c1ccccc1OCCO | 0.287 | 1.71 (inactive) | -0.0345 | -0.161 | 0.268 | 0.232 | 0.259 | -0.546 | 0.335 | 0.277

Row | SMILES | composite z-score (Albumin (Bos taurus)) | composite Z-score [1] | composite z-score [2] | composite z-score [3] | composite z-score [4] | composite z-score [5] | composite z-score [6] | composite z-score (Sam68 (KHDRBS1)) | composite z-score [7] | composite z-score [8]
18 | COCCCNC(=O)C1N=C(c2ccc(OCCCO)cc2)N(c2ccccc2)O1 (stereo not given) | 0.107 | -0.442 (inactive) | 0.0836 | -0.112 | 0.778 | 0.388 | -0.193 | 1.3 | -0.289 | 1.04
19 | COC(=O)C=C(CC(O)c1cccc(Cl)c1)OC (stereo not given) | 1.04 | 1.22 (inactive) | 0.936 | 0.436 | 0.811 | 0.461 | 1.02 | 0.0579 | 0.091 | -0.115
20 | C=CCNC(=O)[C@H]1[C@@H]2C(=O)O[C@@H](c3ccccc3)[C@@H](c3ccccc3)N2[C@@H](c2ccc(OCCO)cc2)[C@]12C(=O)N(C(=O)OCCOC)c1ccccc12 | 0.262 | 0.108 (inactive) | 0.199 | -0.0964 | 0.381 | 1.99 | 0.503 | 1.3 | 0.176 | 1.14
21 | CN1C(=O)C2C=CC(C(O)c3ccc(-c4ccccc4)s3)N(N(c3ccccc3)c3ccccc3)C2C1=O (stereo not given) | 0.828 | 0.81 (inactive) | -0.0865 | -0.134 | 0.365 | 1.69 | -0.149 | 0.749 | 0.414 | 1.08
22 | O=C1O[C@H](c2ccccc2)[C@H](c2ccccc2)N2[C@H]1[C@@H](C(=O)NC[C@H](O)c1ccccc1)[C@]1(C(=O)Nc3ccccc31)[C@H]2c1ccc(OCCO)cc1 | 0.466 | -0.249 (inactive) | -0.0647 | -0.082 | 0.59 | 1.67 | 0.218 | 1.31 | 0.25 | 1.14
23 | O=C(c1ccccc1)N1Cc2ccccc2[C@@H]2OC(c3ccc(OCCCO)cc3)=N[C@]2(Cc2ccccc2)C1=O | 0.383 | 0.07 (inactive) | 0.225 | -0.18 | 0.554 | 1.38 | 0.482 | 1.31 | 0.061 | 1.13
24 | CN1C(=O)C2C=CC(C(O)c3ccc(I)cc3)N(N3CCCCC3)C2C1=O (stereo not given) | 0.999 | 0.891 (inactive) | 0.748 | 0.0196 | 0.608 | 2.85 | 0.879 | 1.32 | -0.119 | 1.15
25 | CCOC(=O)C=Cc1cc([N+](=O)[O-])ccc1O | -0.307 | -0.26 (inactive) | 0.0209 | -0.0162 | 0.802 | 0.751 | 0.422 | 0.471 | -1.26 | -0.0123
26 | CCCCCC1=C2CNC(CCC)(C(=O)OC)C=C2C(C)C1=O (stereo not given) | 0.912 | 0.956 (inactive) | 0.227 | 0.153 | 0.698 | 1.61 | 0.448 | 0.273 | -0.723 | 0.236
27 | COC(=O)[C@@]1(Cc2ccc(F)cc2)[C@H]2c3cc(C(=O)N4CCCC4)n(Cc4cc(C)n(C)n4)c3C[C@H]2CN1C(=O)c1ccccc1 | 1.09 | 2.46 (inactive) | 0.318 | 0.385 | 0.664 | 3.58 | 1.14 | 1.32 | -0.642 | 1.14
28 | O=C1c2ccccc2[C@@]2(Cc3ccccc3N(CCN3CCOCC3)C2=O)[C@H](c2ccc(CO)cc2)N1Cc1ccccc1 | -0.425 | -0.117 (inactive) | -0.165 | -0.115 | 0.739 | 0.733 | 0.235 | -0.419 | -0.717 | 0.203
29 | O=C1O[C@H](c2ccccc2)[C@H](c2ccccc2)N2[C@H]1[C@@H](C(=O)Nc1nc3ccccc3s1)[C@]1(C(=O)Nc3ccc(C#CCCO)cc31)[C@H]2c1ccc(OCCO)cc1 | 0.797 | 0.0956 (inactive) | 0.134 | 0.0785 | 0.419 | 1.42 | 0.516 | 1.32 | 0.586 | 1.09
30 | CC(C)c1ccc(NN2C(C(O)c3cc(C(F)(F)F)cc(C(F)(F)F)c3)C=CC3C(=O)N(c4ccccc4)C(=O)C32)cc1 (stereo not given) | 0.588 | -0.117 (inactive) | 0.0203 | 0.0506 | 0.489 | 2.43 | 0.152 | 0.924 | -0.219 | 0.568
31 | C=C(COC)/C(=C/C[C@@H](OC(C)=O)c1ccc(OCCO)cc1)c1cc(C(=O)OC)ccc1OC | 0.616 | -0.064 (inactive) | 0.0873 | -0.118 | 0.591 | 0.669 | -0.413 | 1.27 | 0.784 | 0.699
32 | COc1ccc(C(O)C2C=CC3C(=O)N(c4ccccc4)C(=O)C3N2Nc2ccc(C(C)C)cc2)cc1OCc1ccccc1 (stereo not given) | 0.895 | 0.868 (inactive) | 0.307 | 0.194 | 0.576 | 1.78 | 0.902 | 1.33 | -0.443 | 1.12
33 | COC(=O)[C@@]1(Cc2ccc(F)cc2)[C@H]2c3cc(C(=O)N4CCCC4)n(Cc4ccc(C)o4)c3C[C@H]2CN1C(=O)c1ccccc1 | 0.469 | 0.157 (inactive) | 0.28 | 0.354 | 0.546 | 1.95 | 0.137 | -0.459 | -0.549 | 0.851
